# Screening results: PubChem, several laboratories
# CYP2C9 inh = inhibitors of human CYP2C9; CYP2C9 Supersomes, luciferin-H conversion, luminescence; inhibition, % at 5 µM; 20% of 96,000 active; AID 777;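 active = blocking of liver enzyme CYP2C9 beyond about 50% at 5 µM, limit read from the data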
# PostGolgi yeast = growth inhibition of a yeast mutant, post-Golgi transport screen | 0.9% of 98,000 active | inhibition, % at 10 µM | AID 739 | post-Golgi transport phenotypic cell assay;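 also: yeast cells grown in 1536-well plates; yeast grown about 18 h at 30C before absorbance read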
# CYP2C19 inhib = human CYP2C19 inhibition; inhibition, % at 5 µM; 21% of 96,000 active; CYP2C19 Supersomes, luciferin-H EGE luminescence, 30 min; P33261;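 active = CYP2C19 inhibition above a set limit at 5 µM in the primary screen, cut at about 50% in these data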;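 also: plate controls were negative control wells for no effect and 2.5 mM tranylcypromine positive control for full effect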
# Target sequence (P33261 whole entry, looked up): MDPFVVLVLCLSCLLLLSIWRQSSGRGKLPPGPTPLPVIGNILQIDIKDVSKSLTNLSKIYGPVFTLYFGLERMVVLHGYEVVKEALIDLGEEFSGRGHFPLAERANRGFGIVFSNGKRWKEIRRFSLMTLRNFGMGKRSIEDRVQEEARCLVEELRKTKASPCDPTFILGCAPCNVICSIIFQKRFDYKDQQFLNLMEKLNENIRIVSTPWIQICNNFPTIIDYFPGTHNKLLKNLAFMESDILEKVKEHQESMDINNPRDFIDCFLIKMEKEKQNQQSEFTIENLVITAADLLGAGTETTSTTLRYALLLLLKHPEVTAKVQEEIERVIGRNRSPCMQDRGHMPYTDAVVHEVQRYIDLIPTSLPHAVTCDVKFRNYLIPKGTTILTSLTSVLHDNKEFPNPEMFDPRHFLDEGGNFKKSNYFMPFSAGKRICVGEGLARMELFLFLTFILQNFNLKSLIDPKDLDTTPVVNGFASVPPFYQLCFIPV
# CYP2C9 activ = increases human cytochrome P450 2C9 activity; P11712; recombinant CYP2C9, luciferin-H conversion, luminescence; active compounds read high; factor 1 = untreated enzyme, 0 = blocked; activation factor at 5 µM; 1.4% of 96,000 active; AID 1024;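 active = activation factor of 2 or more for CYP2C9 at a 5 µM dose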;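 also: 0 = sulfaphenazole-blocked wells and 1 = vehicle-only wells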
# CYP2C19 activ = cytochrome P450 2C19 (human) activation; P33261; recombinant CYP2C19, luciferin-H EGE luminescence; active compounds read high; 0 = fully inhibited enzyme, 1 = untreated enzyme; activation factor at 5 µM; 96,000 tested, under 10 active; AID 1025;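 active = activation factor of at least 2 at 5 µM in the primary screen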;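 also: 0 = wells with 2.5 mM tranylcypromine and 1 = vehicle-only wells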
# PostGolgi ctrl = growth of the yeast control strain, post-Golgi counter-screen; 5% of 98,000 active; inhibition, % at 10 µM; efflux-deficient yeast background strain, growth absorbance A615, 16 h
# An asterisk follows results filed as active; . = no result shown. Most compounds without a hit are left out; they make up all but 32% or so of the library. Rule as the data show it, unless noted: active = inhibition above about 30%; inactive = the rest.
SMILES,CYP2C9 inh,PostGolgi yeast,CYP2C19 inhib,CYP2C9 activ,CYP2C19 activ,PostGolgi ctrl
c1ccc(-n2nnnc2Oc2ccc(-n3ccnc3)cc2)cc1,99*,13,100*,0,0,7
CSc1nc(NC(C)(C)C)nc(Oc2ccc(=O)n(C)n2)n1,-9,-16,-4,1.1,1,-4
O=C(NC1CCCC1)C(c1ccsc1)N(C(=O)Cc1cccs1)c1cccc(F)c1 (stereo not drawn),8,-4,3,0.9,1,0
COc1ccc(NC(=O)CNS(=O)(=O)c2cccs2)cc1,40,-2,53*,0.6,0.5,24
CN1CCN(C(=O)CCCOc2ccc(Cl)cc2Cl)CC1,-25,-8,67*,1.3,0.3,7
CC1=C(C(=O)OCC(C)C)C(c2ccccc2Cl)NC(=O)N1C (stereo not drawn),84*,-2,98*,0.2,0,14
C=CCn1c(SCC(=O)Nc2ccc(C(=O)OC(C)C)cc2)nnc1-c1cccs1,15,-6,14,0.9,0.9,-10
Cn1ncc(Cl)c1C(=O)Nc1cccnc1,18,4,3,0.8,1,2
COc1ccc(C(=O)N2CCN(C(C)=O)CC2)cc1S(=O)(=O)NCc1ccc(Cl)cc1,-19,-6,-14,1.2,1.1,12
Cc1ccc(S(=O)(=O)NC(CN2CCOCC2)=NCCNS(=O)(=O)c2ccccc2)cc1,52*,4,29,0.5,0.7,-4
COc1ccc(N2CCN(C(c3ccccc3OC)c3nnnn3C3CCCC3)CC2)cc1 (stereo not drawn),77*,3,76*,0.2,0.2,3
Cc1cc(C)n2nc(SCC(=O)c3ccccc3)nc2n1,29,0,59*,0.7,0.4,0
CC1(c2ccccn2)Nc2ccccc2-c2nc3ccccc3n21 (stereo not drawn),52*,15,69*,0.5,0.3,22
O=C(c1cc(-c2ccco2)on1)N1CCN(c2ccccc2)CC1,87*,6,84*,0.1,0.2,3
Cc1ccc(S(=O)(=O)n2nc(-c3ccco3)nc2SCc2ccccc2)cc1,70*,11,55*,0.3,0.5,5
COC(=O)c1ccc(OCC(=O)c2ccccc2OC)cc1,45,-9,90*,0.6,0.1,8
Cc1cc(C(=O)CSc2nnc(-c3cccnc3)n2-c2ccccc2F)c(C)n1C,.,-2,.,.,.,0
COc1ccc(S(=O)(=O)Cc2ccc(C(=O)N3CCOCC3)o2)cc1,-2,0,-11,1,1.1,-8
CC(C)N(C(=O)CN1C(=O)NC2(CCCCCC2)C1=O)C(C)C,-10,2,-6,1.1,1.1,2
COc1ccc(N(CC(=O)NN=C2CCCC2)S(=O)(=O)c2ccccc2)cc1,21,-1,51*,0.8,0.5,4
O=C(NCC12CC3CC(CC(C3)C1)C2)c1nn2c(c1Cl)NC(c1ccco1)CC2C(F)(F)F (stereo not drawn),-7,-9,-1,1.1,1,-11
COC(=O)c1sc(S(=O)(=O)N2CCC(C)CC2)c(C(=O)OC)c1C,46,-2,40,0.5,0.6,22
COC(=O)C1=C2SC(C)C(=O)N2C(N)=C(C#N)C1c1ccc(OC)c(OC)c1 (stereo not drawn),56*,4,29,0.4,0.7,-1
O=C(CSc1nc2ccccc2[nH]1)NC1CCS(=O)(=O)C1 (stereo not drawn),-6,2,7,1.1,0.9,3
O=C(NC1CCc2ccccc21)C1CCN(S(=O)(=O)c2ccc(-n3cnnn3)cc2)CC1 (stereo not drawn),-23,-6,-18,1.2,1.2,-2
SMILES,CYP2C9 inh,PostGolgi yeast,CYP2C19 inhib,CYP2C9 activ,CYP2C19 activ,PostGolgi ctrl
Cc1ccc(NC(=O)/C(=C\c2ccc([N+](=O)[O-])cc2)NC(=O)c2ccccc2)cc1,-5,-4,7,1.1,0.9,0
CSc1ccc(/C=C/C(=O)c2ccc(NC(C)=O)cc2)cc1,48,-13,51*,0.5,0.5,15
CCN(CC)C(=O)CSC1=Nc2ccccc2C2=NC(c3ccccc3)C(=O)N12 (stereo not drawn),61*,0,26,0.4,0.7,26
Cc1occc1-c1nnc(SCC(=O)Nc2ccccc2-c2ccccc2)n1C,76*,5,76*,0.2,0.2,9
COc1ccc2nc(SCC(=O)NC(C)(C)C)[nH]c2c1,66*,1,85*,0.3,0.2,10
COc1ccccc1-n1c(CNC(=O)c2ccco2)nnc1SCC(=O)Nc1nccs1,42,-4,17,0.6,0.8,1
Cn1c(=O)oc2cc(S(=O)(=O)NCCN3CCc4ccccc4C3)ccc21,.,3,.,.,.,17
CCOC(=O)C1CCCN(C(=O)c2ccc(CS(=O)(=O)Cc3ccccc3C)o2)C1 (stereo not drawn),37,9,31,0.6,0.7,12
CC(=O)Nc1cc(NC(C)=O)cc(C(=O)OCC(=O)N2CC(C)OC(C)C2)c1 (stereo not drawn),6,-2,-10,0.9,1.1,6
COC(=O)c1ccc(CSc2nc(C)nc3sc(C)c(C)c23)o1,4,9,32,1,0.7,4
COc1cc(OC)cc(C(=O)N(Cc2nc(-c3cccc(C)c3)no2)C(C)C)c1,95*,-5,86*,0.1,0.1,10
N#Cc1ccc(C2=NC(C(F)(F)F)(C(F)(F)F)c3c(n(Cc4ccco4)c(=O)[nH]c3=O)N2)cc1,96*,-4,32,0,0.7,7
CCn1c(SCC(=O)NCc2ccccc2)nnc1-c1c[nH]c2ccccc12,81*,-7,77*,0.2,0.2,1
Cc1ccc(C2=NN3C(C(=O)c4ccccc4)Oc4ccccc4C3C2)cc1 (stereo not drawn),70*,12,82*,0.3,0.2,50*
Cc1nc(CCNC(=O)c2ccccc2)cs1,13,-3,44,0.9,0.6,9
COC(=O)C1=C(C)NC(=O)/C1=C\c1cc(C)n(-c2c(C)cccc2C)c1C,56*,-1,44,0.4,0.6,-2
CCC(C(=O)N1CCN(S(C)(=O)=O)CC1)c1ccccc1 (stereo not drawn),33,20,83*,0.7,0.2,8
O=C(Nc1ccc2c(c1)OCO2)C1Cc2ccccc2CN1S(=O)(=O)c1cccs1 (stereo not drawn),72*,-3,56*,0.3,0.4,15
CN(CC(=O)Nc1nc2ccccc2s1)S(=O)(=O)c1ccccc1,44,-3,52*,0.6,0.5,7
CCN1CCN(c2nc3sc4c(c3c3ncnn23)CC(C)CC4)CC1 (stereo not drawn),19,0,33,0.8,0.7,5
COc1ccc(C2C(C#N)=C(N)Oc3cc(O)ccc32)cc1OC (stereo not drawn),36,3,38,0.6,0.6,4
COC(=O)c1ccc2c(c1)NC(=O)C(N1CCOCC1)S2 (stereo not drawn),11,-1,1,0.9,1,14
Cc1ccc(-c2noc(CSc3ccccc3)n2)cc1,9,-2,20,0.9,0.8,-1
CC(C)c1nnc(NC(=O)CCC(=O)NCc2cccs2)s1,9,-2,-6,0.9,1.1,2
